Results reported in PubChem BioAssay (NCI).
The panel holds about 83,000 compounds, 20% with a hit somewhere; the sample as a whole holds those more often.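 Assay: single dose, 48 h. Readout: percent growth (0 = no net growth; negative = cell death). Active: <10.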 Calls of active or inactive are those of the source.

Tested on: MDA-MB-468 breast
Assay: NCI-60 one-dose screen, 48 h (100 = growth as untreated, 0 = no growth, -100 = all killed)
Details: 10 µM unless noted
Description: Growth inhibition of the MDA-MB-468 human Breast tumor cell line is measured as a screen for anti-cancer activity. Cells are grown in 96 well plates and exposed to the test compound for 48 hours. Compounds are tested at a single concentration, which is 10^-5 M for most compounds. The reported endpoint is percent growth (GI% or GIPRCNT), where numbers from 0 - 100% represent growth inhibition, and numbers from -100% - 0 represent cell death. For example, a value of 40 represents 60% growth inhibition. A value of 0 means no net growth occurred over the course of the experiment. A value of -40 indicates 40% of cells at the beginning of the experiment died by the end of the experiment. A value of -100 means all cells are dead at the end of the experiment.
NCI-60 Human Tumor Cell Lines Screen was performed using the standard one-dose NCI protocol, which is described in more detail at https://dtp.cancer.gov/discovery_development/nci-60/default.htm.
Compounds with GIPRCNT values below 10 were considered active. Activity score was based on GIPRCNT using the following formula: […]
Score is 0 for GIPRCNT values of 100 or above, 50 for GIPRCNT values of 0, and 100 for GIPRCNT values of -100.

| Structure (SMILES) | growth |
| --- | --- |
| ClC1OC(Cl)(Cl)C(Cl)(Cl)OC1(Cl)Cl (stereo not given) | 105% (inactive) |
| CN(C)C(=O)Oc1ccc(Br)cc1 | 98.6% (inactive) |
| O=[N+]([O-])c1cc(I)cc([N+](=O)[O-])c1 | 88.2% (inactive) |
| Fc1c[c-]c(-c2ccccn2)c(F)c1.[CH3-].[Pt+2].c1ccc([PH+](c2ccccc2)c2ccccn2)cc1 | -21.7% (active) |
| CCC1(C(C)C)C(=O)NC(=S)NC1=O | 89.9% (inactive) |
| CCOP(=O)(NC[C@H]1O[C@](O)(CO)[C@@H](O)[C@@H]1O)OCC | 107% (inactive) |
| Cc1ccc2c(C(C[N+](=O)[O-])c3cccs3)c(-c3ccccc3)[nH]c2c1 (stereo not given) | -5.47% (active) |
| CC[C@H](C)[C@H](NC(=O)[C@H]1CCCCN1C)C(=O)N(C)[C@H](C[C@@H](OC(C)=O)c1nc(C(=O)NC23C4C5C2C2C3C4C52C(=O)OC)cs1)C(C)C (stereo not given in full) | -2.75% (active) |
| COc1ccc(/C=C\c2cc(OC)c(OC)c(OC)c2)cc1NC(=O)/C=C/c1ccc(OC)c(OC)c1 | 1.52% (active) |
| Cn1cc(-c2csc(-c3cn(CCCCN4CCCCC4)c4ccccc34)n2)c2cccnc21 | -26.9% (active) |
| O=C(CBr)Nc1ccc(Cl)cc1 | 92.8% (inactive) |
| CC[C@H](C)[C@H](NC(=O)CN(C)C)C(=O)N(C)[C@H](C[C@@H](OC(C)=O)c1nc(C(=O)NC23C4C5C2C2C3C4C52C(=O)OC)cs1)C(C)C (stereo not given in full) | -18.6% (active) |
| COc1cc2c(c(OC)c1OC)-c1ccc([O-])c(=O)cc1[C@@H](NC(C)=O)CC2.COc1cc2c(c(OC)c1OC)-c1ccc([O-])c(=O)cc1[C@@H](NC(C)=O)CC2.[Cu+2] | 2.02% (active) |
| CC(=O)Cc1ccc2c(c1)OCO2 | 103% (inactive) |
| COc1ccccc1[As]=[As]c1ccccc1OC (stereo not given) | -94.8% (active) |
| ClCc1ccc2ccccc2n1 | 84.1% (inactive) |
| CC1(C)N=C(N)N=C(N)N1c1ccc(CCCCc2ccc(S(=O)(=O)F)cc2)c(Cl)c1 | 7.5% (active) |
| C#COc1cccc(Nc2ncnc3cc(NC(=O)CF)ccc23)c1 | 80.2% [6.25 µM] (inactive) |
| O=NN(c1ccccc1)c1ccccc1 | 95% (inactive) |
| C=CCN=C([Se])NC(=O)c1ccc2c(c1)OCO2 | 110% (inactive) |

| Structure (SMILES) | growth |
| --- | --- |
| C=C1[C@@H](C)C2[C@H](Cc3ccccc3)NC(=O)[C@]23[C@H](OC(C)=O)/C=C/[C@@](C)(O)C(=O)[C@@H](C)C/C=C/[C@H]3[C@@H]1O (stereo not given in full) | 45.2% (inactive) |
| CC[C@H](C)[C@H](NC(=O)c1cnccn1)C(=O)N(C)[C@H](C[C@@H](OC(C)=O)c1nc(C(=O)N[C@@H](Cc2ccccc2)C[C@H](C)C(=O)OC)cs1)C(C)C | 31.5% (inactive) |
| c1ccc2c(c1)sc1ccccc12 | 97.2% (inactive) |
| CC1COC(=O)C1 (stereo not given) | 106% (inactive) |
| N#Cc1ccc(Cl)cc1 | 123% (inactive) |
| O[C@H](CN1CC1)[C@@H](O)CN1CC1 | 9.35% (active) |
| c1ccc(-c2ccc3ccccc3[o+]2)cc1 | 94% (inactive) |
| Cc1cc(N(CCCl)CCCl)ccc1C=Nc1cccnc1 | -74.8% (active) |
| C[C@]12C[C@H](O)[C@H]3[C@@H](CCC4=CC(=O)CC[C@@]43C)[C@@H]1CC[C@@H]2O | 99.7% (inactive) |
| CC12OOC(C)(OO1)C2CCC(=O)OCCNc1ccnc2cc(Cl)ccc12 (stereo not given) | -51.6% (active) |
| O=S1(=O)OCCO1 | 98.2% (inactive) |
| O=C1C=C(N2CC2)c2ccccc2C1=O | 24.6% (inactive) |
| Cc1cc(C)c(CBr)c(C)c1 | 98.9% (inactive) |
| CC(=O)Nc1nc2c(s1)CC[C@@]1(C)C2=CC[C@H]2[C@@H]3CC[C@H](O)[C@@]3(C)CC[C@@H]21 | 58.2% (inactive) |
| CCOCC1(CCc2ccccc2)C(=O)NC(=S)NC1=O | 119% (inactive) |
| c1cc2c(c3c1CCNC3)OCO2 | 87.4% (inactive) |
| COc1ccc2c(c1)c(-c1nc(-c3cn(C)c4ncccc34)cs1)cn2CCCCN1CCCCC1 | -2.69% (active) |
| COc1ccc(/C=C\c2cc(OC)c(OC)c(OC)c2)c(NS(=O)(=O)c2ccc(C)cc2)c1O | 23.2% (inactive) |
| O=[As]c1ccc(C(=O)c2ccc(Oc3ccccc3)cc2)cc1 (stereo not given) | -85.6% (active) |
| CC1(C)N=C(N)N=C(N)N1c1ccc(CCCCc2ccc(Cl)c(S(=O)(=O)F)c2)c(Cl)c1 | 6.7% (active) |
